A short description of assay [1]: Quantitative High-Throughput drug screen in 47 multiple myeloma cell lines against the NCATS MIPE library collection: LP1_DSMZ cell viability assay (AID 1918982). Further: nearly all actives have a fitted effect of over 35% in size. The gist of the method:
(§1)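 500 cells/well; MIPE 4.0 drugs pin-transferred; 48 h, 37C, 5% CO2. CellTiter-Glo, 5 min RT, luminescence. Controls: DMSO 100%, media 0%.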

Assay [2] can be described thus: Quantitative High-Throughput drug screen in 47 multiple myeloma cell lines against the NCATS MIPE library collection: KMS28PE_JCRB cell viability assay (AID 1918983). Further: nearly all actives have a fitted effect of over 35% in size. The gist of the method:
as §1

A short description of assay [3]: Quantitative High-Throughput drug screen in 47 multiple myeloma cell lines against the NCATS MIPE library collection: L363_DSMZ cell viability assay (AID 1918984). Further: nearly all actives have a fitted effect of over 40% in size. The conditions noted are these: L363 myeloma viability, CellTiter-Glo ATP luminescence, 48 h; viability (% of control): at 45.8 µM (top of the series). The gist of the method:
as §1

Assay [4] can be described thus: Quantitative High-Throughput drug screen in 47 multiple myeloma cell lines against the NCATS MIPE library collection: OCIMY5_PLB cell viability assay (AID 1918988). Further: nearly all actives have a fitted effect of over 65% in size. The gist of the method:
as §1

The nature of assay [5]: Quantitative High-Throughput drug screen in 47 multiple myeloma cell lines against the NCATS MIPE library collection: SKMM1_PLB cell viability assay (AID 1919863). Further: nearly all actives have a fitted effect of over 35% in size. To be noted: SKMM1 myeloma viability, CellTiter-Glo ATP, 48 h; viability: hits give low values. The gist of the method:
as §1
(In ATP-based viability assays light output follows the ATP content of the culture.)

Assay [6] can be described thus: Quantitative High-Throughput drug screen in 47 multiple myeloma cell lines against the NCATS MIPE library collection: U266_ATCC cell viability assay (AID 1919864). Further: nearly all actives have a fitted effect of over 35% in size.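 On viability (% of DMSO control): 0% = media-only wells without cells and 100% = DMSO-only wells.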 The gist of the method: as §1
Assay [7] can be described thus: Quantitative High-Throughput drug screen in 47 multiple myeloma cell lines against the NCATS MIPE library collection: XG6_PLB cell viability assay (AID 1919865). Further: nearly all actives have a fitted effect of over 40% in size. The gist of the method: as §1
Assay [8] is described as follows: Quantitative High-Throughput drug screen in 47 multiple myeloma cell lines against the NCATS MIPE library collection: UTMC2_PLB cell viability assay (AID 1919868). Further: nearly all actives have a fitted effect of over 55% in size.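 On viability (% of DMSO control): 100% = DMSO-only wells and 0% = media-only wells without cells.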 To be noted: CellTiter-Glo ATP luminescence, 48 h; viability (% of DMSO control): at 45.8 µM (top of the series). The gist of the method:
as §1

A short description of assay [9]: Quantitative High-Throughput drug screen in 47 multiple myeloma cell lines against the NCATS MIPE library collection: PE2_PLB cell viability assay (AID 1919869). Further: nearly all actives have a fitted effect of over 35% in size.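 On viability (% of control): 100% = DMSO-only wells and 0% = cell-free media-only wells.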 The gist of the method: as §1
Assay [10] is described as follows: Quantitative High-Throughput drug screen in 47 multiple myeloma cell lines against the NCATS MIPE library collection: RPMI8226_ATCC cell viability assay (AID 1919871). Further: nearly all actives have a fitted effect of over 30% in size. The gist of the method:
as §1

Assay [11] in a line: Quantitative High-Throughput drug screen in 47 multiple myeloma cell lines against the NCATS MIPE library collection: OPM2_DSMZ cell viability assay (AID 1919872). Further: nearly all actives have a fitted effect of over 30% in size. The gist of the method: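 Relative luminescence from CellTiter-Glo served as the viability signal, referenced to DMSO-treated (100%) and cell-free medium (0%) controls. Treatment lasted 48 hours at 37C with 500 cells per well.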

Assay [12] is described as follows: Quantitative High-Throughput drug screen in 47 multiple myeloma cell lines against the NCATS MIPE library collection: KMS11_JCRBsus cell viability assay (AID 1919873). Further: nearly all actives have a fitted effect of over 50% in size.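 On viability (% of control): 100% = DMSO-only wells and 0% = media-only wells without cells.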 The gist of the method: as §1
Assay [13] in a line: Quantitative High-Throughput drug screen in 47 multiple myeloma cell lines against the NCATS MIPE library collection: KMS34_JCRB cell viability assay (AID 1918985). Further: nearly all actives have a fitted effect of over 40% in size. The gist of the method: as §1
Assay [14] is described as follows: Quantitative High-Throughput drug screen in 47 multiple myeloma cell lines against the NCATS MIPE library collection: OCIMY7_PLB cell viability assay (AID 1918987). Further: nearly all actives have a fitted effect of over 65% in size. To be noted: OCI-MY7 myeloma viability, CellTiter-Glo ATP, 48 h; viability (% of DMSO): at 45.8 µM (top of the series). The gist of the method:
as §1

A short description of assay [15]: Quantitative High-Throughput drug screen in 47 multiple myeloma cell lines against the NCATS MIPE library collection: OPM1_PLB cell viability assay (AID 1918989). Further: nearly all actives have a fitted effect of over 40% in size. The gist of the method:
as §1

The nature of assay [16]: Quantitative High-Throughput drug screen in 47 multiple myeloma cell lines against the NCATS MIPE library collection: XG1_PLB cell viability assay (AID 1919866). Further: nearly all actives have a fitted effect of over 35% in size. The gist of the method: as §1
Assay [17] is described as follows: Quantitative High-Throughput drug screen in 47 multiple myeloma cell lines against the NCATS MIPE library collection: VP6_DJ cell viability assay (AID 1919867). Further: nearly all actives have a fitted effect of over 40% in size.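 On viability (% of DMSO): 100% = DMSO-only wells and 0% = wells with media alone.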 The gist of the method:
as §1

A short description of assay [18]: Quantitative High-Throughput drug screen in 47 multiple myeloma cell lines against the NCATS MIPE library collection: PCM6_Riken cell viability assay (AID 1919870). Further: nearly all actives have a fitted effect of over 30% in size. The gist of the method:
as §1

Assay [19] can be described thus: Quantitative High-Throughput drug screen in 47 multiple myeloma cell lines against the NCATS MIPE library collection: KMS28BM_JCRB cell viability assay (AID 1919874). Further: nearly all actives have a fitted effect of over 35% in size. The gist of the method:
as §1

Records with an inconclusive call do not appear. Values without a mark were called inactive. Calls of active or inactive are those of the source. The call rests on the fitted dose curve; in most records, active means well fitted cell-killing curve with a large enough effect; inconclusive means small, poorly fitted or top-dose-only effect, or effect the other way; inactive means no such curve, though single readings can be large or run the other way.

The text below walks through data of PubChem BioAssay (NCATS).
Potency means the concentration at half of the fitted maximal effect.

Regarding `O=C(O)CCC=CCC[C@@H]1[C@H](N2CCCCC2)[C@@H](O)C[C@@H]1OCc1ccc(-c2ccccc2)cc1`, the Potency result in [1], in assay [2], in assay [3], in assay [4], in assay [6] and in [7] was “inactive” in each case. Further, the Potency result in assay [8], in assay [9], in [10], in [11] and in [12] was “inactive” throughout. In addition, in assay [5], the viability was 114%.
For the molecule `CCCCCOC(=O)Nc1nc(=O)n([C@@H]2O[C@H](C)[C@@H](O)C2O)cc1F` (some centres undefined), the Potency result in assay [1], in assay [2], in [3], in assay [13], in assay [14] and in assay [15] was “inactive” throughout. Besides, the Potency result in [6], in assay [8], in assay [9], in [18], in [10] and in assay [11] was “inactive” each time. The figures for the Potency in assay [7], in assay [16] and in assay [17] were 3.32 µM (active), 18.7 µM (active) and 2.64 µM (active), respectively.
Turning to `CCCCC(F)(F)[C@@]1(O)CC[C@H]2[C@H](CC(=O)[C@@H]2CCCCCCC(=O)O)O1`, the Potency result in assay [1], in assay [2], in [3], in [15], in assay [6] and in assay [16] was “inactive” each time. Also, the Potency result in assay [9], in [18], in assay [11] and in assay [12] was “inactive” each time. Also, the Potency in assay [4] is 235 nM (active). Further, in assay [5], the viability was 97.7%.
For the molecule `COc1cc2nc(-c3cc(F)ccc3O)nc(N[C@@H]3CNC[C@@H]3C(C)(C)O)c2cc1OC`, the Potency is 9.35 µM (active) in [1]; 20.9 µM (active) in assay [2]; 1.87 µM (active) in assay [3]; 2.64 µM (active) in assay [14]; 13200 nM (active) in assay [4]; 3.72 µM (active) in assay [15]. Besides, the Potency in assay [6] is 20.9 µM (active); in [7] it was 0.935 µM (active); in assay [9], 7.43 µM (active); in [18], 2.96 µM (active); in [10], 23.5 µM (active); in assay [11], 16.6 µM (active). In addition, in assay [12], the Potency is 5.26 µM (active).
Turning to `CCCCOCCOc1nc(-c2ccc(C(=O)O)c(F)c2)sc1C`, the Potency result in [1], in assay [2], in [3], in [11], in assay [12] and in assay [19] was “inactive” throughout. Moreover, the Potency in assay [4] was 14800 nM (active); in assay [10] it was 10.5 µM (active). Further, in assay [5], the viability was 118%.
On to `CN(C)CC[C@H](CSc1ccccc1)Nc1ccc(S(=O)(=O)NC(=O)c2ccc(N3CCN(Cc4ccccc4-c4ccc(Cl)cc4)CC3)cc2)cc1[N+](=O)[O-]`, for which the Potency in assay [1] was 23.5 µM (active); in assay [2], 1.48 µM (active); in assay [14] it was 0.209 µM (active); in [4], 46.9 nM (active); in [15] it was 10.5 µM (active); in [5] it was 18.7 µM (active). For the same molecule, the Potency in assay [6] was 14.8 µM (active); in [7], 3.72 µM (active); in [17] it was 2.64 µM (active); in [8] it was 1.18 µM (active); in assay [9], 1.48 µM (active); in assay [18] it was 0.0526 µM (active). Besides, the Potency was 4.18 µM (active) in assay [10], 16.6 µM (active) in [11] and 1.87 µM (active) in assay [19].
As to `NS(=O)(=O)c1cc(Cl)c(Cl)c(S(N)(=O)=O)c1`, the Potency entry in assay [1], in [2], in assay [14], in assay [4], in assay [15] and in assay [6] was “inactive” in each case. The Potency result in [16], in assay [17], in assay [9], in assay [18], in [10] and in [11] was “inactive” in each case. The Potency entry in [19] was “inactive”.
`CN(C)CCN(C)C(=O)c1ccc(NC(=O)Nc2ccc(-c3nc(N4CCOCC4)c4ccn(CC(F)(F)F)c4n3)cc2)cc1`: the Potency in assay [1] is 0.166 µM (active); in assay [2] it was 0.0469 µM (active); in assay [13], 372 nM (active); in [14], 3.32 µM (active); in [4], 418 nM (active); in [15] it was 0.0093 µM (active). In addition, the Potency in [5] is 0.209 µM (active); in [17] it was 0.0469 µM (active); in assay [8], 0.0074 µM (active); in assay [9] it was 0.0074 µM (active); in [10], 0.0833 µM (active); in assay [11], 0.187 µM (active). For the same molecule, the Potency in assay [12] is 0.0372 µM (active); in [19], 0.0148 µM (active).
`CCCC1OC2C[C@@H]3[C@H]4CCC5=CC(=O)C=C[C@]5(C)[C@H]4C(O)C[C@]3(C)[C@]2(C(=O)CO)O1` (some centres undefined): the Potency in assay [1] was 0.0066 µM (active); in assay [2], 20.9 µM (active); in assay [3], 0.0662 µM (active); in [4], 37.2 nM (active); in [6], 16.6 µM (active); in assay [12], 0.0015 µM (active). The Potency entry in assay [7], in assay [16], in assay [17] and in [9] was “inactive” throughout.
As to `CC1(COc2ccc3c(c2)ncn3-c2ccc3cccc(N4CCC(N)CC4)c3n2)COC1`, the Potency is 1.18 µM (active) in assay [1]; 0.59 µM (active) in [2]; 1050 nM (active) in assay [13]; 0.059 µM (active) in assay [14]; 0.0235 µM (active) in assay [15]; 16.6 µM (active) in assay [5]. Also, the Potency in [6] was 0.059 µM (active); in [9] it was 0.0148 µM (active); in assay [10], 20.9 µM (active); in assay [11] it was 0.743 µM (active).
As to `Cc1cnc(-c2cc(N3CCN(C(=O)CCS(C)(=O)=O)CC3)ncc2Cl)c(C)c1`, the Potency result in assay [1], in assay [2], in assay [13], in assay [6], in assay [18] and in assay [10] was “inactive” each time. Further, the Potency result in [11] is “inactive”. The Potency was 2960 nM (active) in assay [4], 14.8 µM (active) in [7] and 16.6 µM (active) in assay [16]. Also, in [5], the viability is 114%.
On to `Cc1cc(OCCCS(C)(=O)=O)cc(C)c1-c1cccc(COc2ccc3c(c2)OC[C@H]3CC(=O)O)c1`, for which the Potency in assay [1] was 16.6 µM (active); in assay [2], 20.9 µM (active); in assay [14], 18.7 µM (active); in [15] it was 18.7 µM (active); in assay [5], 14.8 µM (active); in assay [7], 23.5 µM (active). The Potency in assay [16] is 16.6 µM (active); in assay [10], 18.7 µM (active); in assay [12], 18.7 µM (active); in assay [19], 20.9 µM (active). Also, the Potency entry in assay [13] and in assay [6] was “inactive” each time.
Consider `CC(=O)NCCC(=O)N[C@@H](CCC(N)=O)C(=O)N[C@@H](CO)C(=O)N[C@@H](CCC(N)=O)C(=O)N[C@@H](CCC(N)=O)C(=O)N[C@H](C(=O)N[C@@H](Cc1ccccc1)C(=O)N[C@]1(C)CCCCCCC=CCCC[C@@](C)(C(=O)N[C@@H](CCC(N)=O)C(=O)N[C@@H](CC(N)=O)C(N)=O)NC(=O)[C@H](CC(C)C)NC(=O)[C@H](CC(C)C)NC(=O)[C@@H](CCCNC(=N)N)NC(=O)[C@H](Cc2c[nH]c3ccccc23)NC(=O)[C@H](CC(C)C)NC(=O)[C@H](CC(N)=O)NC1=O)[C@H](C)O`, for which the Potency in assay [1] was 20.9 µM (active); in assay [2], 18.7 µM (active); in [14], 20.9 µM (active); in [15], 26.4 µM (active); in assay [5], 16.6 µM (active); in assay [9], 20.9 µM (active). The Potency in assay [10] is 9.35 µM (active). In addition, the Potency result in assay [19] is “inactive”.

As a reminder, the viability is a read-out of living cells in per cent, often relative to untreated cells.
